# Screen size: about 400,000 compounds; about 13,000 (3.2%) were called active. Roughly 18% stayed inconclusive and do not appear here. The call rests on the fitted dose curve; in most records, active means well fitted cell-killing curve with a large enough effect; inconclusive means small, poorly fitted or top-dose-only effect, or effect the other way; inactive means flat fitted curve, though single readings scatter. The full list was thinned out, with actives kept by preference.
# Test: qHTS assay for MDR1-selective chemotherapeutics: Primary screen using the drug-selected MDR subline cells KB-V1; further: nearly all actives have a fitted effect of over 60% in size
# Settings: KB-V1 MDR cells viability, CellTiter-Glo, 72 h; series mostly up to 46.1 µM; activity change, negative = cytotoxicity: at the top concentration
# From the text: A prime difficulty in effectively treating cancer is the development of cellular resistance to multiple structurally unrelated anticancer drugs, a phenomenon known as multidrug resistance (MDR). […] Numerous strategies to overcome P-gp-mediated MDR have been explored, including the design of drugs that evade recognition and efflux, and development of inhibitors to block efflux and restore drug accumulation. […] An alternative approach is to exploit resistance by identifying drugs that target MDR cells over the non-resistant parental cells from which they were selected. […] The development of MDR1-selective agents represents a new strategy for resolving multidrug resistance, as it remains a long-standing clinical challenge for cancer chemotherapy.
# Our goal is to identify compounds that selectively kill P-gp-expressing MDR cells. We will identify MDR1-selective compounds by comparing toxicity of compounds in the screening library against parental, drug-naive (KB-3-1) adenocarcinoma cells as well as their drug-selected MDR sub-line (KB-V1). The differential toxicity of compounds against these two cell lines will be used to identify MDR1-selective compounds, whose cytotoxicity is potentiated, rather than diminished, by P-gp expression. This assay will be utilized to conduct a quantitative high-throughput screen (qHTS) in collaboration with the NIH Chemical Genomics Center to identify selective agents, and probe hits arising from the screen will be validated using secondary assays and characterized through a well-established follow-up research program. This screen was run against the entire NCGC library collection of about 400,000 compounds.
# NIH Molecular Libraries Probe Production Network [MLPCN]
# NIH Chemical Genomics Center [NCGC]
# PI: Michael Gottesman, National Cancer Institute, NIH
# Briefly, 5 microL of media containing either KB-V1 cells (columns 1-2, 4-48) are dispensed into Greiner white, treated solid-bottom 1536-well assay plates (media-only control is added to column 3). Compounds are then transferred via Kalypsys pin tool equipped with 1536-pin array (10 nL slotted pins, V&P Scientific, San Diego, CA). Following addition of compound, the plates are incubated at 37 degrees C for 72 hours. CellTiter-Glo (2.5 µL/well) is then added, and the plates are read in a ViewLux reader (Perkin-Elmer, clear luminescence filter, 1 second exposure, 1x binning) following a 10 minute incubation. All cells are dispensed in DMEM phenol-red free media containing 10% FBS.
# Library plates were screened starting from the lowest and proceeding to the highest concentration. Vehicle-only plates, with DMSO being pin-transferred to columns 5-48, will be inserted uniformly at the beginning and the end of each library in order to monitor and record any shifts in the background, which can be affected by reagent dispensers or loss in enzyme activity over time. Screening data will be corrected, normalized, and concentration-effect relationships will be derived by using publicly-available NCGC, NCATS curve fitting algorithms (http://ncgc.nih.gov/pub/openhts).
# On the % scale 0 is the no-effect control and ±100 the full control effect; potency means the concentration at half of the fitted maximal effect.
Structure (SMILES),"activity change, negative = cytotoxicity",Potency
COc1ccc(C(C)C)cc1-c1ccc2nncn2c1,0.562% (inactive),
COc1ccc(C(=O)N2CCCCC2c2cc(C(=O)Nc3ccccc3)no2)cc1 (centres undefined),-4.79% (inactive),
O=C(COc1ccc2c(C(F)(F)F)cc(=O)oc2c1)Nc1ccc2c(c1)OCCO2,0% (inactive),
O=S(=O)(Cc1ccc(Cl)cc1Cl)c1ccc(Cl)cc1,,1.46 µM (active)
CCOC(=O)C1CCN(C(=O)c2oc3ccc(S(=O)(=O)N4CCCCCC4)cc3c2C)CC1,-20% (inactive),
CC1(C)CC(=O)c2cc(C(=O)NCc3ccccc3)c(=O)[nH]c2C1,20.8% (inactive),
Cc1cc(S(=O)(=O)NC2CCCC2)ccc1-n1cnnn1,0.365% (inactive),
Cc1ccc(CC2(C)C(=O)Nc3ccc(OC(F)(F)F)cc32)cc1 (centres undefined),2.43% (inactive),
CCOC(=O)c1c(C)oc2nc(C)nc(Nc3ccc(CC)cc3)c12,2.93% (inactive),
CCOc1ccc(S(=O)(=O)NCCC(=O)NNC(=O)c2ccc(F)cc2)cc1,19.8% (inactive),
CC(C)CC(COCc1ccc(Cl)cc1)N1CCN(C(=O)c2ccc(C(F)(F)F)cc2)CCC1=O (centres undefined),,20.6 µM (active)
O=C(CSc1nc2ccccc2c(=O)n1CCCO)NC1CC1,5.65% (inactive),
O=C(CSc1nc(C2CC2)nc2ccccc12)Nc1ccc2c(c1)OCCO2,,14.6 µM (active)
CCOc1ccc2nc(N3CCCN(C(=O)Nc4ccccc4C)CC3)c(C#N)cc2c1,,18.4 µM (active)
Cc1ccc2c(CN3CCN(S(=O)(=O)c4ccccc4C(F)(F)F)CC3)cc(=O)oc2c1,-4.4% (inactive),
O=C(NOCc1ccccc1)c1cccc([N+](=O)[O-])c1,-0.0129% (inactive),
CCN(c1ccc2c(c1)OCO2)S(=O)(=O)c1cc(Br)cc2c1N(C(=O)C1CC1)CC2,,5.17 µM (active)
OCCNc1nc(Nc2ccc(Cl)c(Cl)c2)nc2ccccc12,,9.2 µM (active)
Cc1ccc(S(=O)(=O)N2CCN(C(=O)COC(=O)c3c(C)noc3C)CC2)c(C)c1,-4.54% (inactive),
CC(C)S(=O)(=O)c1csc(NC(=O)Nc2ccc(Cl)cc2)c1Cl,,20.6 µM (active)
COCc1ccc(C(=O)N2CCc3c([nH]c4ccccc34)C2c2ccccn2)s1 (centres undefined),,18.4 µM (active)
Fc1ccc(-n2ncc3c(Nc4ccc(Oc5ccccc5)cc4)ncnc32)cc1,0% (inactive),

Structure (SMILES),"activity change, negative = cytotoxicity",Potency
CC(OC(=O)c1cccc(S(=O)(=O)N2CCOCC2)c1)C(=O)NCC1CCCCC1 (centres undefined),2.96% (inactive),
CC(=O)Nc1cccc(C(=O)OCC(=O)Nc2nnc(-c3ccccc3)o2)c1,29% (inactive),
CCCCC(CCC(=O)Nc1ccc(C(=O)OCC)cc1)C(=O)O (centres undefined),3.69% (inactive),
C[C@@H]1CN([C@H](C)CO)S(=O)(=O)c2ccc(C#C[C@@H](C)O)cc2O[C@@H]1CN(C)Cc1ccc(-c2ccccc2)cc1,-1.21% (inactive),
CCOc1cc(/C=N/NC(=O)c2c(C)nc3ccc(Cl)cn23)ccc1O,18% (inactive),
C[C@H](CO)N1C[C@H](C)[C@@H](CN(C)S(=O)(=O)c2ccc(Oc3ccccc3)cc2)OCc2cn(nn2)CCCC1=O,9.08% (inactive),
Cc1ccc(-c2noc(CSc3nnc(-c4ccccc4)n3C)n2)cc1,-10.1% (inactive),
CCN(CC)Cc1nc2sc(C)c(C)c2c(=O)[nH]1,0% (inactive),
Cc1cccc(-c2nc(SCC(=O)Nc3cc(C)on3)c3c(=O)n(C)c(=O)n(C)c3n2)c1,8.61% (inactive),
COc1cc(-c2c(-c3ccc4c(c3)OCO4)noc2C)ccc1F,,5.8 µM (active)
O=C(CSc1ncc(-c2ccccc2)[nH]1)Nc1ccc(F)cc1F,-13.2% (inactive),
Cc1cc(=O)[nH]c(SCC(=O)Nc2ccc(Br)cc2)n1,11.3% (inactive),
COc1ccccc1C(=O)NC(CCSC)C(=O)N1CCN(C(C)=O)CC1 (centres undefined),1.56% (inactive),
Cc1ccc(S(=O)(=O)NCc2nc3ccccc3c(=O)n2N)cc1,4.72% (inactive),
O=C(CN1CCOCC1)N1CCCc2c1c(=O)oc1ccc(OCc3ccccc3)cc21,,18.4 µM (active)
CN(C)S(=O)(=O)c1ccc2oc(SCC(=O)Nc3ccccc3F)nc2c1,2.48% (inactive),
O=C(NCc1ccco1)c1cccc(-c2ccc3nncn3c2)c1,-11.8% (inactive),
CCOC(=O)N1C(=O)C[C@](Sc2ccc(C)cc2)(C(=O)OC)[C@H]1c1ccccc1,0% (inactive),
O=C(NCc1ccccn1)[C@@H]1CCCN1C(=O)[C@@H]1CCCN1C(=O)c1ccccc1,-11.2% (inactive),
O=C(Nc1ccc(Cl)cc1)c1csc([C@H]2C[C@H](O)[C@@H](CO)O2)n1,-8.14% (inactive),
C[C@H](NC(=O)[C@@H]1CCCN1C(=O)[C@@H]1CCCN1C(=O)c1ccccc1)c1ccccc1,0.427% (inactive),
COc1ccc(S(=O)(=O)N2CCN(C(=S)NCC3CCCO3)CC2)cc1OC (centres undefined),-5.5% (inactive),

Structure (SMILES),"activity change, negative = cytotoxicity",Potency
O=C(Nc1cccc2c1CCCC2)C1CCN(C(=O)NC2CCCCC2)CC1,,13 µM (active)
C[C@H](CO)N1C[C@H](C)[C@@H](CN(C)S(=O)(=O)c2ccc(F)cc2)OCc2cnnn2CCCC1=O,11.7% (inactive),
CC1CCN(Cc2nc(-c3ccc(Cl)cc3)no2)CC1,0.287% (inactive),
CCCCNC(=O)Cn1c(SCc2cccc(Cl)c2)nc2ccncc21,24.9% (inactive),
Cc1ccc(N(CC(=O)NCC(C)c2ccccc2)S(=O)(=O)N(C)C)cc1 (centres undefined),3.58% (inactive),
COc1ccc(OCCn2cc(C(=O)C3CCCCC3)c3ccccc32)cc1,-19% (inactive),
CCCCC(=O)N/N=C(\C)CC(=O)Nc1cc(Cl)ccc1OC,15.9% (inactive),
CCc1nnc2c3ccccc3nc(N3CCN(c4ccc(C)cc4C)CC3)n12,11% (inactive),
Cc1cn([C@H]2C[C@H](O)[C@@H](CNC(=O)[C@H](N)Cc3cccnc3)O2)c(=O)[nH]c1=O,-5.22% (inactive),
CC1(C(=O)NCc2ccc3c(c2)OCO3)CCN1C(=O)Cc1cccs1 (centres undefined),2.58% (inactive),
Cc1cc(C)cc(NS(=O)(=O)c2ccc(F)cc2)c1,1.11% (inactive),
CCc1nc2ccc(C(=O)NCc3ccc(OC)cc3)cn2c1N(CC)Cc1cccc(Br)c1,-14.4% (inactive),
CCCCCNC(=O)C1C(=O)Nc2ccccc2C(=O)N1C(C)(C)C (centres undefined),-14.7% (inactive),
CCn1c2c(c(=O)n3ncc(C(=O)N4CCN(c5ccccc5)CC4)c13)CN(Cc1ccc(OC)cc1)CC2,-27.7% (inactive),
Cc1nnc(NC(=O)C(c2ccccc2)c2ccccc2)s1,-26.8% (inactive),
CC(=O)c1cccc(-c2cnc3c(NC=O)cc(-c4ccc(N(C)C)cc4)cn23)c1,,18.4 µM (active)
CCOc1ncccc1C(=O)Nc1ccc2c(c1)OCCO2,-3.64% (inactive),
COC(=O)C[C@H]1C=C[C@@H](NS(=O)(=O)c2ccc(C)cc2)[C@@H](CO)O1,6.54% (inactive),
Cc1cccc(C(=O)NCCc2nc3ccccc3n2Cc2ccccc2Cl)c1,-0.81% (inactive),
CC(=O)c1ccc(NC(=O)c2nc(-c3ccc(C)cc3)n3c2CCCCC3)cc1,,20.6 µM (active)
